# Measured values reported in PubChem BioAssay (NCATS).
# Records with an inconclusive call do not appear. A number with no mark means an inactive call. Active and inactive are the calls of the source. Calls follow the shape of the dose curve; as a rule, active = well fitted inhibition curve with a large enough effect; inconclusive = small, poorly fitted or top-dose-only effect; inactive = no such curve, though single readings can be large or run the other way.
# Assay: qHTS Screen of the MIPE 4.0 Collection Against Ewings Sarcoma (RDES) (AID 1259252); also: nearly all actives have a fitted effect of over 35% in size;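 as to viability (percent of control): 100% = DMSO-treated cells and 0% = medium-only wells without cells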
# Details: RD-ES Ewing sarcoma viability, CellTiter-Glo, 48 h; series mostly up to 45.8 µM; viability (percent of control): at the top concentration
# Description: There is a large unmet medical need for treatments for Ewing sarcoma, a pediatric sarcoma. We sought to identify compounds that inhibited Ewing sarcoma cells in vitro with the goal to then test promising drugs in two drug combinations in vitro to look for synergistic drug combinations. Promising combinations would then proceed to additional validation, including in vivo testing.
# Using the NCATS developed oncology compound library called the Mechanism of Interrogation Plate (MIPE), four Ewing sarcoma cell lines were evaluated (TC32, TC71, RDES, EW8). Compounds, in a 12-point titration series, were incubated with cells for 48 hours and the read out was cell viability (CellTiter-Glo from Promega). These initial experiments were used to select appropriate concentrations of each single agent for subsequent two-drug matrix combinations such that the concentrations in the matrices would span both activity and non-activity.
# Cells, in the log phase of growth, were seeded in 5 uL of RPMI plus 5% FBS, […] L-glutamine, 100 U/ml penicillin and 100 ug/ml streptomycin into 1536-well solid-bottom white tissue culture treated Greiner Bio One Plates (789173-F) using a MultiDrop Combi (Thermofisher Scientific) dispenser and a small sterile cassette. One column was media alone to be used as a :"no cells" control. The plates were then covered with sterilized stainless steel gasketed lids from Kalypsys. After allowing cells to attach for 4 hours, 23 nL of test compound or control (negative control DMSO and positive control 9.2 uM Bortezomib-final) were added from a 1536-well polypropylene compound source plate to each well using a 1536 head pin tool from Kalypsys. Cells were then incubated for 48 hours at 37C, 95% relative humidity and 5% CO2. After 48 hours, plates were removed from the incubator and 3 uL of CellTiter-Glo (Promega) was added using an Aurora Flying Reagent Dispenser Bioraptor. Plates were incubated at room temperature for 10 minutes prior to reading the luminescence on the Viewlux (PerkinElmer). The relative luciferase units are used to calculate the percent activity using the activity of DMSO in the cells and no cells columns for normalization of no inhibition and full inhibition respectively.
# Potency is read from the fitted curve at half-maximal effect.
Structure (SMILES),viability (percent of control),Potency
CCOC(=O)[C@H]1O[C@H]1C(=O)N[C@@H](CC(C)C)C(=O)NCCC(C)C,124%,–
CC=C(C(=CC)c1ccc(O)cc1)c1ccc(O)cc1,–,20.9 µM (active)
COc1cc(C=CC(=O)O)ccc1O,115%,–
CC(C)(C)c1nc(-c2cccc(NS(=O)(=O)c3c(F)cccc3F)c2F)c(-c2ccnc(N)n2)s1,–,6.62 µM (active)
C[C@@]1(C(=O)Nc2ccc(F)nc2)CCCN1c1nc(Nc2cc(C3CC3)[nH]n2)c2cccn2n1,–,2.64 µM (active)
CCOC(=O)N1c2ccc(C(F)(F)F)cc2[C@@H](N(Cc2cc(C(F)(F)F)cc(C(F)(F)F)c2)C(=O)OC)C[C@H]1CC,–,23.5 µM (active)
CO[C@H]1/C=C\O[C@@]2(C)Oc3c(C)c(O)c4c(O)c(c(C=NN5CCN(C6CCCC6)CC5)c(O)c4c3C2=O)NC(=O)C(C)=CC=C[C@H](C)[C@H](O)[C@@H](C)[C@@H](O)[C@@H](C)[C@H](OC(C)=O)[C@H]1C,–,0.0418 µM (active)
O=c1[nH]c(=O)n([C@H]2C[C@@H](O)[C@@H](CO)O2)cc1I,116%,–
N#CC1(c2cccc(C(=O)Nc3cc(Oc4ccc5nc(NC(=O)C6CC6)sc5n4)ccc3F)c2Cl)CC1,–,16.6 µM (active)
C=C1[C@H](n2cnc3c(=O)[nH]c(N)nc32)C[C@H](O)[C@H]1CO,–,9.35 µM (active)
CNc1nc(Nc2ccc(C(=O)N3CCOCC3)cc2OC)ncc1Cl,126%,–
CN(C)CCOc1cc(-c2cn[nH]c2)ccc1NC(=O)C1COc2ccccc2O1 (stereo not given),–,14.8 µM (active)
NC[C@H]1O[C@H](O[C@@H]2[C@@H](O)[C@@H](O[C@H]3O[C@H](CO)[C@@H](O)[C@H](N)[C@@H]3O)[C@H](N)C[C@@H]2N)[C@H](O)[C@@H](O)[C@H]1O,120%,–
CNC1[C@H](O)C(O[C@@H]2C(O)C(O[C@H]3O[C@H]([C@@H](C)NC)CC[C@H]3N)[C@@H](N)C[C@H]2N)OC[C@]1(C)O (stereo not given in full),109%,–
Cc1c(-c2cccc3c(CCCOc4cccc5ccccc45)c(C(=O)O)n(Cc4cccnc4)c23)c(COc2ccc(N3CCN([S+](=O)([O-])N(C)C)CC3)cc2)nn1C,–,16.6 µM (active)
C[C@H]1COC2=C1C(=O)C(=O)c1c2ccc2c1CCCC2(C)C,–,20.9 µM (active)
CN[C@H]1[C@@H](O[C@@H]2[C@H](O[C@@H]3[C@@H](O)[C@@H](O)[C@@H](N=C(N)N)[C@@H](O)[C@@H]3N=C(N)N)O[C@H](C)[C@@]2(O)C=O)O[C@@H](CO)[C@@H](O)[C@H]1O,118% [at 15.3 µM],–
Oc1cc(O)cc(C=Cc2ccc(O)c(O)c2)c1,–,20.9 µM (active)
COC(=O)[C@H](c1ccccc1Cl)N1CCc2sccc2C1,113%,–
O=C(O)CCC=CCC[C@@H]1[C@H](N2CCCCC2)[C@@H](O)C[C@@H]1OCc1ccc(-c2ccccc2)cc1,119%,–

Structure (SMILES),viability (percent of control),Potency
CCC(=C(CC)c1ccc(O)cc1)c1ccc(O)cc1,–,23.5 µM (active)
COc1cc(CNC(=O)CCCCC=CC(C)C)ccc1O,–,5.9 µM (active)
CO[C@H]1C=CO[C@@]2(C)Oc3c(C)c(O)c4c(O)c(c(C=NN5CCN(C)CC5)c(O)c4c3C2=O)NC(=O)C(C)=CC=C[C@H](C)[C@H](O)[C@@H](C)[C@@H](O)[C@@H](C)[C@H](OC(C)=O)[C@H]1C,132% [at 15.3 µM],–
CCOC(=O)[C@H](CCc1ccccc1)N[C@@H](C)C(=O)N1CCCC1C(=O)O (stereo not given in full),–,20.9 µM (active)
C[C@@H](O)[C@H]1C(=O)N2C(C(=O)OCOC(=O)C(C)(C)C)=C(SC3CN(C4=NCCS4)C3)[C@H](C)[C@H]12,90.6%,–
O=C1Nc2ccc(I)cc2C1=Cc1cc(Br)c(O)c(Br)c1,–,18.7 µM (active)
O=S(=O)(NCCNCC=Cc1ccc(Br)cc1)c1cccc2cnccc12,–,2.64 µM (active)
C[C@@H]1[C@H](C)CC[C@]2(C(=O)O)CC[C@]3(C)C(=CC[C@@H]4[C@@]5(C)CC[C@H](O)C(C)(C)[C@H]5CC[C@]43C)[C@@H]12,–,2.7 µM (active)
N#CC(c1ccc(Cl)cc1)c1c(Cl)cc(-n2ncc(=O)[nH]c2=O)cc1Cl (stereo not given),–,26.4 µM (active)
CN[C@@H]1CN(c2ccc3c(=O)c(C(=O)O)cn(-c4nccs4)c3n2)C[C@@H]1OC,–,1.29 µM (active)
COc1cc2c(cc1Cc1cccc(Cl)c1F)c(=O)c(C(=O)O)cn2[C@H](CO)C(C)C,–,26.4 µM (active)
CN(C)CCN(C)C(=O)c1ccc(NC(=O)Nc2ccc(-c3nc(N4CCOCC4)c4ccn(CC(F)(F)F)c4n3)cc2)cc1,–,0.0187 µM (active)
CC(=O)Nc1cccc(-n2c(=O)n(C3CC3)c(=O)c3c(Nc4ccc(I)cc4F)n(C)c(=O)c(C)c32)c1,–,20.9 µM (active)
c1ccc(CNc2nc(N3CCOc4ccccc43)nc3c2CCCC3)cc1,116%,–
CCC[C@@H](NC(=O)[C@@H]1[C@H]2CCC[C@@H]2CN1C(=O)[C@@H](NC(=O)[C@@H](NC(=O)c1cnccn1)C1CCCCC1)C(C)(C)C)C(=O)C(=O)NC1CC1,87.2%,–
CC1=C[C@@H]2[C@@H]([C@@H](O)C[C@@]3(C)[C@H]2C[C@@H](C)[C@]3(O)C(=O)CO)[C@@]2(C)Cc3cnn(-c4ccccc4)c3C=C12,–,23.5 µM (active)
O=C(Nc1cccc(C(F)(F)F)c1)Nc1cc(S(=O)(=O)NC2CC2)ccc1-c1ccsc1,–,20.9 µM (active)
CC(C)=CCCC(C)=CCCC(C)=CCCC(C)=CCCC(C)=CCCC(C)=CCCC(C)=CCCC(C)=CCCC(C)=CCO,108%,–
CN1CC(=O)N2C(Cc3c([nH]c4ccccc34)[C@H]2c2ccc3c(c2)OCO3)C1=O (stereo not given in full),103%,–
COc1cc2c(cc1OC)CC(=O)N(CCCN(C)C[C@H]1Cc3cc(OC)c(OC)cc31)CC2,–,16.6 µM (active)
